Test results reported in the supplement of paper PMC3334620.
The full ranking holds about 33,000 sequences; the median of “E-score (-0.5 to 0.5)” is about -0.012, and the highest 2% start at about 0.27. Many of the other results were omitted from the sample, so the highest values are more common in it than they were.

These sequences were tested against T1, Vhr1 (UniProt P40522) (assay: PBM E-score (8-mer binding enrichment) (E-score (-0.5 to 0.5)); higher = stronger / more preferred TF binding). Settings: protein concentration: 200 nM; construct: GST-full length.
T1 sequence: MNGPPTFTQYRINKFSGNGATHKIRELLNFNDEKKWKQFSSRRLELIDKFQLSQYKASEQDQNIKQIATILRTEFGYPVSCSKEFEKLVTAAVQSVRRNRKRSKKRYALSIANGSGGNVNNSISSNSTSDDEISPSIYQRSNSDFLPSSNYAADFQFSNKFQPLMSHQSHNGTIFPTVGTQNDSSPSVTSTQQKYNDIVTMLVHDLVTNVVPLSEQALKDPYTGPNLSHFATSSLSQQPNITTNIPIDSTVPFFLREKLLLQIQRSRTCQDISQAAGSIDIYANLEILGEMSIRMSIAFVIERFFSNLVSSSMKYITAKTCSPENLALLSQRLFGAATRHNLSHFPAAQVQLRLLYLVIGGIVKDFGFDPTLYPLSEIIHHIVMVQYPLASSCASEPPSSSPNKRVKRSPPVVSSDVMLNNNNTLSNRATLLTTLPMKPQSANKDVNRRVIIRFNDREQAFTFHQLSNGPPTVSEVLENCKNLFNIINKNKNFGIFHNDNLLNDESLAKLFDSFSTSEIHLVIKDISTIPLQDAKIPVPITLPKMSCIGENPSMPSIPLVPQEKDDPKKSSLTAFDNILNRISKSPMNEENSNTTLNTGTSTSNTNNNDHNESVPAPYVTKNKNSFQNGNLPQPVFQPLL
How it was run: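 E-scores (a modified Wilcoxon-Mann-Whitney statistic) were assigned by the Universal PBM Analysis Suite to every ungapped eight-base word pooled with its reverse complement. The input came from universal all-10-mer Agilent arrays made double-stranded by primer extension and probed with GST-tagged yeast transcription factors at about 100-200 nM. Fluorescent anti-GST detected bound protein, and masliner normalised the scans.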

Compared with AGACTCAG, ACTCTCAT is lower in “PBM E-score” value: 0.242 for the first, 0.027 for the second.

Compared with AGACTCCT, AGACTCGC is lower in “PBM E-score” value: 0.186 for the first, 0.136 for the second.

Compared with AGACTCAT, AGACTCAC is higher in “PBM E-score” value: 0.353 for the first, 0.399 for the second.

First: CCGCCTTC
Second: CCCGTCGG
The “PBM E-score” value of the first is lower: 0.0298 for the first, 0.065 for the second.

First: CAAGCTCG
Second: GGCGCTAC
The “PBM E-score” value of the first is higher: 0.0842 for the first, -0.192 for the second.

Going from GTGGAGAA to CCGTGTTA, the “PBM E-score” value rises from -0.13 to 0.152.

Compared with ACGTGTTC, CCGTGTTC is higher in “PBM E-score” value: -0.219 for the first, 0.271 for the second.

First: ACACAGAC
Second: CGCTGCCA
The “PBM E-score” value of the first is higher: 0.25 for the first, -0.0656 for the second.

Going from AAAGTACA to ACTACCAC, the “PBM E-score” value rises from 0.071 to 0.175.

Going from ACTACAAT to ACTACAAC, the “PBM E-score” value falls from 0.277 to 0.212.

Going from ACTACAAG to ACTACTAT, the “PBM E-score” value rises from -0.00586 to 0.325.

Compared with ACTACTAA, ACTACCAA is higher in “PBM E-score” value: 0.0623 for the first, 0.163 for the second.

Compared with ACTACTAC, ACTACCAT is higher in “PBM E-score” value: 0.232 for the first, 0.278 for the second.

Compared with AGCAAGGG, GAGTGCGC is lower in “PBM E-score” value: -0.0155 for the first, -0.0251 for the second.

Going from CCCGATGC to ACCGATGA, the “PBM E-score” value rises from -0.18 to 0.00055.

Going from CCCGATGA to GTGCGCGA, the “PBM E-score” value falls from 0.273 to 0.0151.

Going from CCGCATGA to GACTATGC, the “PBM E-score” value rises from 0.146 to 0.233.

Compared with GACTATGA, TACTATGA is higher in “PBM E-score” value: 0.289 for the first, 0.317 for the second.

Going from AACTATGA to CACTATGA, the “PBM E-score” value falls from 0.22 to 0.173.

Compared with GACTATCA, AGAGGCTG is lower in “PBM E-score” value: 0.0818 for the first, -0.116 for the second.

Compared with AGTGACTG, GGTGACGA is lower in “PBM E-score” value: 0.288 for the first, 0.113 for the second.

Compared with AGTGACTA, AGTGACGA is lower in “PBM E-score” value: 0.367 for the first, 0.139 for the second.

First: AGTGACCG
Second: AGTGACGG
The “PBM E-score” value of the first is lower: -0.117 for the first, 0.00494 for the second.

First: AGTGACAA
Second: GGTGACCA
The “PBM E-score” value of the first is higher: 0.0325 for the first, -0.0328 for the second.

Going from GGTGACTA to GAGGAAGC, the “PBM E-score” value falls from 0.44 to -0.151.

First: AGACCTCT
Second: TAGGAAAA
The “PBM E-score” value of the first is higher: -0.143 for the first, -0.22 for the second.

Going from TAAGCCGA to GTCTGTGA, the “PBM E-score” value rises from -0.13 to 0.235.

Compared with GCATTCCA, AGCCTGAC is higher in “PBM E-score” value: -0.177 for the first, -0.0744 for the second.

Going from CATCATCC to CATCATCG, the “PBM E-score” value rises from 0.119 to 0.16.

Compared with ATCCATCC, AATCATCG is higher in “PBM E-score” value: 0.156 for the first, 0.334 for the second.

First: AATCATCT
Second: AATCATCA
The “PBM E-score” value of the first is lower: 0.185 for the first, 0.374 for the second.

Compared with TATCATCA, CATCATCA is lower in “PBM E-score” value: 0.147 for the first, -0.0217 for the second.

Compared with ATCCATCA, AATCATCC is higher in “PBM E-score” value: 0.289 for the first, 0.405 for the second.

First: GATCATCC
Second: ATCCATCG
The “PBM E-score” value of the first is higher: 0.141 for the first, 0.0134 for the second.

Compared with AAGATTTG, ACAGTGGG is lower in “PBM E-score” value: -0.09 for the first, -0.133 for the second.

Compared with ACATCTAC, GCGCCAAC is lower in “PBM E-score” value: 0.155 for the first, -0.0311 for the second.

Going from GCCCCCCA to GGCCCAGA, the “PBM E-score” value falls from -0.244 to -0.26.

Going from AGTTACAT to GACACATA, the “PBM E-score” value rises from -0.043 to 0.197.

First: GGGACACC
Second: GGGACACA
The “PBM E-score” value of the first is lower: -0.0207 for the first, 0.297 for the second.

Going from AACACACC to TGGACACA, the “PBM E-score” value falls from 0.27 to 0.0645.

Going from GAGACACA to GACACACC, the “PBM E-score” value rises from 0.14 to 0.28.

Compared with CACACACC, GACACACA is higher in “PBM E-score” value: 0.235 for the first, 0.298 for the second.

Compared with GTGGGACA, CAAGGCAC is lower in “PBM E-score” value: 0.0875 for the first, -0.0306 for the second.

First: AAGGCCCT
Second: CTGGTAGA
The “PBM E-score” value of the first is lower: -0.164 for the first, 0.0523 for the second.

Compared with CAGCTAGA, AAGAATGG is lower in “PBM E-score” value: 0.0392 for the first, -0.12 for the second.

Compared with CTGACTTA, CTGACTTC is higher in “PBM E-score” value: 0.187 for the first, 0.195 for the second.

First: ATGACTTC
Second: AGGACTTA
The “PBM E-score” value of the first is higher: 0.341 for the first, -0.0181 for the second.

Compared with ACGACTTC, ATGACTTA is higher in “PBM E-score” value: 0.0846 for the first, 0.349 for the second.

Compared with ACCTTACT, CAGTACCG is higher in “PBM E-score” value: -0.129 for the first, 0.0537 for the second.

Compared with ACTGAGCT, ATGACCCA is higher in “PBM E-score” value: -0.0929 for the first, 0.362 for the second.

Compared with CTGACCCA, GTGACCCA is higher in “PBM E-score” value: 0.0712 for the first, 0.267 for the second.

Going from TCGCTGAA to AGAACACT, the “PBM E-score” value rises from 0.0432 to 0.108.

First: CACGGTGC
Second: CACGGTGA
The “PBM E-score” value of the first is lower: 0.0709 for the first, 0.106 for the second.

Compared with CACGGTGG, ATGCATAG is lower in “PBM E-score” value: 0.273 for the first, 0.013 for the second.

First: CATGTCTC
Second: AATGTCTC
The “PBM E-score” value of the first is higher: 0.294 for the first, 0.137 for the second.

Compared with CATGTCTA, AGTGAGTA is higher in “PBM E-score” value: 0.0965 for the first, 0.192 for the second.

Going from GGTGAGGA to CATGAGTA, the “PBM E-score” value rises from 0.00616 to 0.225.

Going from GCTGAGTA to GGTGAGTA, the “PBM E-score” value rises from 0.0378 to 0.282.

Compared with GATGAGTA, TCGCAGCA is lower in “PBM E-score” value: 0.382 for the first, 0.0961 for the second.

Compared with ACTTCTAT, CACTGCGG is higher in “PBM E-score” value: -0.0176 for the first, 0.213 for the second.

Compared with CATGTTGC, AATGTTGA is lower in “PBM E-score” value: 0.0935 for the first, 0.043 for the second.

Going from CATGTTGA to GGTTTCTA, the “PBM E-score” value falls from 0.278 to -0.122.

Compared with CTCATCAC, CTCATCAG is higher in “PBM E-score” value: 0.0121 for the first, 0.312 for the second.

Going from ATCATCAG to TAACACGA, the “PBM E-score” value rises from 0.0874 to 0.212.

First: CTCTCCAG
Second: ATGTCTAG
The “PBM E-score” value of the first is lower: -0.232 for the first, 0.12 for the second.

First: AAGGAGTC
Second: CAGGAGTC
The “PBM E-score” value of the first is lower: 0.203 for the first, 0.373 for the second.

First: ACGGAGTG
Second: ACGGAGTC
The “PBM E-score” value of the first is lower: 0.00137 for the first, 0.408 for the second.

Going from CCGGAGTA to CCGGAGGC, the “PBM E-score” value falls from 0.0674 to -0.141.

Going from ACGGAGTA to CCGGAGTC, the “PBM E-score” value rises from 0.0079 to 0.421.

Going from CAGGAGTA to AGCCGTCA, the “PBM E-score” value falls from -0.00382 to -0.0405.

Going from GCAAGTAC to ATAGGAAG, the “PBM E-score” value rises from -0.109 to 0.0182.

Compared with AGAGTTTG, CGCTGTTA is lower in “PBM E-score” value: 0.0245 for the first, -0.0856 for the second.

Going from AGTCACGG to ATTCACGC, the “PBM E-score” value falls from 0.417 to 0.117.

Compared with GGTCACGA, CGTCACGC is lower in “PBM E-score” value: 0.09 for the first, -0.208 for the second.

Going from CGTCACGA to ATTCACGG, the “PBM E-score” value rises from 0.00392 to 0.0271.

First: AGTCACGC
Second: AGTCACGA
The “PBM E-score” value of the first is higher: 0.426 for the first, 0.411 for the second.

First: AATCACGG
Second: CAGAACAG
The “PBM E-score” value of the first is higher: 0.259 for the first, 0.066 for the second.

First: GGCTCCTA
Second: CCAACAGA
The “PBM E-score” value of the first is lower: -0.136 for the first, -0.0653 for the second.

Compared with CCCCGCTA, CTTTGGCC is lower in “PBM E-score” value: -0.0924 for the first, -0.254 for the second.

Going from AATTAATA to CCACTCGA, the “PBM E-score” value falls from 0.102 to 0.0905.

Compared with ATTCAATA, GTCACGTA is higher in “PBM E-score” value: -0.0197 for the first, 0.13 for the second.

First: ACGCCTTG
Second: CTTGGCCA
The “PBM E-score” value of the first is lower: -0.0936 for the first, -0.0546 for the second.

Going from GTAGTCCA to GCAGCGAC, the “PBM E-score” value rises from -0.0646 to 0.167.

First: ATGGTTCA
Second: GTGGTTCA
The “PBM E-score” value of the first is higher: 0.366 for the first, 0.254 for the second.

First: ATGGTTCC
Second: CTGGTTCC
The “PBM E-score” value of the first is higher: 0.318 for the first, 0.0593 for the second.

First: CTGGTTCA
Second: ATGGTTCG
The “PBM E-score” value of the first is lower: -0.0177 for the first, 0.224 for the second.
